PLC-beta3 inh: blocks human PLC-beta3 enzyme activity | Purified PLC-beta3, fluorogenic substrate, fluorescence | inhibition, % at 12.2 µM | 0.18% of 370,000 active | AID 720704; in the data active means inhibition above about 11%;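 further: 0% = median of compound wells on plate and 100% = full blocker control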
UHRF1 MBD2 ctr: UHRF1 methyl-DNA binding inhibition; UHRF1 binding to methylated oligo, TR-FRET; inhibition, % at 4.4 µM; 0.75% of 370,000 active; AID 687016; in the data active means inhibition above about 21%;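 further: UHRF1 SRA domain binding a hemimethylated CpG hairpin DNA probe; 0% = median of test compound wells and 100% = reference inhibitor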
Target sequence (Q96T88 whole entry, looked up, the tested form may be a part): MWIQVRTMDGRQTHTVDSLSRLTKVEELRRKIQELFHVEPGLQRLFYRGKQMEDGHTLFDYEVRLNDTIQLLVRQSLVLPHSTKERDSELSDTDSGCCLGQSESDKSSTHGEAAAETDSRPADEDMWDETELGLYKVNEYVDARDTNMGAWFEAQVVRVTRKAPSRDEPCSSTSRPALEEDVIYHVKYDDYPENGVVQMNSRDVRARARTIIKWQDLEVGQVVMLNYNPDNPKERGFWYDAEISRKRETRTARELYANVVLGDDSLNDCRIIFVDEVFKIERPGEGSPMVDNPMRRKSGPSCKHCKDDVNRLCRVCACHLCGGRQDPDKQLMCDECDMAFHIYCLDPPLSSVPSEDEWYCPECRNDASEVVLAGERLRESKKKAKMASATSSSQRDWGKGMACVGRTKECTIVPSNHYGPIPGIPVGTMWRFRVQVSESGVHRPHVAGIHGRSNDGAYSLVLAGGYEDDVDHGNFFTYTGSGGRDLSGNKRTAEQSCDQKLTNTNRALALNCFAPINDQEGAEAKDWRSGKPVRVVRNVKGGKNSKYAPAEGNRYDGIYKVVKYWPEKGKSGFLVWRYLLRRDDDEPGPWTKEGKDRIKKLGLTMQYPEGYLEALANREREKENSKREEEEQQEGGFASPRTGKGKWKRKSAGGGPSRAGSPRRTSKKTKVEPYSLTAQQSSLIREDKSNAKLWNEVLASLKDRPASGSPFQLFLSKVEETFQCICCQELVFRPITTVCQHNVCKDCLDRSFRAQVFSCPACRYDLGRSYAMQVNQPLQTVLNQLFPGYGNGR
PLCg1 inh: blocks human PLC-gamma1 enzyme activity; P19174; 0.84% of 370,000 active; purified PLC-gamma1, fluorogenic substrate, fluorescence; inhibition, % at 12.2 µM; AID 720700; in the data active means inhibition above about 9.5%
MBD2 DNA inh: blocks human MBD2 binding to methylated DNA. 0.31% of 370,000 active. TR-FRET, MBD2 binding to methylated oligonucleotide. AID 686964. inhibition, % at 4.4 µM. Q9UBB5; in the data active means inhibition above about 13%
LEDGF integ inh: blocks HIV-1 LEDGF/p75-dependent DNA integration; TR-FRET IN-LEDGF/p75 DNA integration, Eu/Cy5; inhibition, % at 3.7 µM; 0.64% of 370,000 active; AID 743269;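 active means inhibition above the screen-wide mean plus 3 SD, cut at about 13% in these data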;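 further: signal is the Cy5 over europium emission ratio at 671 and 618 nm; 0% = plate median of compound wells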
Numbers without * were called inactive. Sampled rows, rich in hits. Any-hit rate of the full collection: about 2.3%.

SMILES | PLC-beta3 inh | UHRF1 MBD2 ctr | PLCg1 inh | MBD2 DNA inh | LEDGF integ inh
O=C(Nc1ccc(Br)cc1)c1cccc(N2C(=O)C3C4C=CC(C4)C3C2=O)c1 (configuration not stated) | -12 | 4 | 14* | 7 | -5
O=C1/C(=C\c2ccco2)CCC/C1=C\c1ccco1 | -47 | 56* | -34 | 19* | 71*
CCc1nc2c(OCCOC)cccn2c1N(C)C(=O)c1ccc(C)cc1 | -7 | 0 | -4 | 1 | 2
O=C(OCC(=O)N1CCCC1)c1ccccc1O | -1 | 0 | 3 | 4 | -2
O=C(CSc1ccc(-c2cccs2)nn1)c1cccs1 | -17 | 23* | -8 | 9 | 0
COc1ccc(C2C(C#N)=C(N)OC3=C2C(=O)CC(C)(C)C3)cc1 (configuration not stated) | 3 | 0 | 1 | 4 | 2
O=S1(=O)c2ccc(N3CCN(Cc4ccccc4F)CC3)cc2Oc2ccccc2CN1Cc1cn(Cc2ccccc2C(F)(F)F)nn1 | -2 | -2 | -3 | -7 | 2
C#CCNC(=O)C[C@H]1C[C@@]2(C(=O)OC)C(=C[C@H](COCc3ccccc3)O[C@@H]2C)N(CCCCCCCC)C1=O | -2 | 0 | -3 | 2 | -1
Cc1cccc(N2NC(=O)/C(=C/c3ccc(-c4ccc(Cl)c(C(=O)O)c4)o3)C2=O)c1 | -6 | 31* | -6 | 6 | 5
COCCSc1nnc(NC(=O)c2ccc3c(c2)OCO3)s1 | -4 | 69* | -1 | 0 | -2
O=C(CCl)N1CCN(CC(=O)N2CCCC2)CC1 | 3 | 21* | 8 | -4 | 8
COc1ccc(CN(C)C(=O)C2CCCN(c3nc4ccccc4o3)C2)cc1 (configuration not stated) | -2 | -5 | -1 | -3 | 5
Cc1ccc(-n2c(SCC(=O)Nc3ccc(S(=O)(=O)Nc4cc(C)nc(C)n4)cc3)nnc2-c2ccc(C(C)(C)C)cc2)cc1 | -3 | 1 | 3 | -1 | -3
Cc1ccc(C(=O)Cn2c(C(=O)O)cc3ccccc32)cc1 | -8 | -1 | -2 | -3 | 0
CN(Cc1ccco1)C(=O)CN1C(=O)NC(c2ccccc2)(c2ccccc2)C1=O | -8 | 0 | 1 | 9 | 2
Fc1cccc(Cl)c1CNC(c1ccccc1)c1ccccc1 | 0 | 58* | -1 | -4 | 2
Cc1ccc(Nc2nc(N)c3ccccc3n2)cc1Cl | -24 | 38* | -14 | -2 | 0
CSc1ccc(C(=O)C2CCCN(C(=O)c3cccnc3SC)C2)cc1 (configuration not stated) | -8 | 26* | 2 | 13 | 0
COc1ccc(-c2cccc(NS(=O)(=O)c3cccc([N+](=O)[O-])c3)c2)nn1 | -2 | 1 | -2 | -5 | 0
Cc1ccccc1NC(=O)C(=Cc1ccc(C(=O)O)cc1)C(=O)Nc1ccccc1C | -4 | 26* | 2 | 3 | 1
CN[C@H]1C[C@H]2c3cc(-c4ccc5c(c4)OCO5)ccc3CCN2C[C@H]1[C@H](C)O | 2 | -2 | 0 | -4 | 4
Nn1c(SCC(=O)NC2CCCCC2)nnc1-c1cc(-c2ccc(F)cc2)n[nH]1 | 1 | -2 | -2 | -2 | 0
CCOC(=O)NC[C@@]1(C(=O)OC)CC(=O)N(Cc2ccc(Cl)cc2)[C@@H]1c1ccc(OC)cc1 | -2 | 0 | 0 | 3 | 3
CC(=O)c1cc(C)c(OCc2cn(CC(=O)c3ccc(O)cc3)nn2)c(C)c1 | -1 | 21* | -2 | 9 | 5
O=C(NCCNC(=O)C(F)(F)F)c1ccncc1 | 3 | -2 | 3 | -1 | 2
SMILES | PLC-beta3 inh | UHRF1 MBD2 ctr | PLCg1 inh | MBD2 DNA inh | LEDGF integ inh
CCOC(=O)NC(NC(=S)Nc1ccc(OC)cc1)C(Cl)(Cl)Cl (configuration not stated) | -1 | 0 | 0 | -2 | -4
COc1ccc(N=C2NC(=O)/C(=C\c3ccco3)S2)cc1 | -9 | 8 | -7 | -2 | 5
COc1cc(C(=O)N/N=C/c2ccc(OC(=O)c3cccc(C)c3)cc2)ccc1O | 3 | 1 | 16* | 2 | -2
COC(=O)C1=CN(c2ccc(OC)cc2)C(N)=C(C#N)C1c1cccc2ccccc12 (configuration not stated) | -78 | 9 | -56 | 4 | 3
O=C(Cn1cc(COc2c(Br)cc(F)cc2Br)nn1)c1ccc(O)cc1 | -3 | 21* | -2 | 13 | 3
Fc1ccc(Nc2nc(-c3ccncc3)cs2)cc1 | -14 | 28* | 1 | 5 | 12
C#CCCN([C@@H](CC(C)C)C(=O)OC)S(=O)(=O)c1ccccc1Br | -1 | -1 | -2 | 4 | -2
Cc1ccc(C)c(S(=O)(=O)Nc2ccc3oc(C)c(C(=O)O)c3c2)c1 | -36 | 24* | -18 | 2 | 9
O=C(COC(=O)c1ccccc1F)Nc1cccnc1Cl | 0 | 25* | 1 | -4 | 1
CC1CCN(S(=O)(=O)c2ccc(C(=O)N3CCCC3C(=O)O)cc2)CC1 (configuration not stated) | 1 | 57* | -1 | 3 | 4
CC1CCN(c2ccc(C(=O)O)cc2NS(=O)(=O)c2ccccc2)CC1 | -4 | 1 | -1 | 2 | -1
Cc1ccc(C(=O)OCC(=O)N2CCCCCC2)c(O)c1 | -8 | 29* | 2 | 2 | -5
COC(=O)C1CSC(C)(C)C(=O)N1 (configuration not stated) | -4 | 1 | 0 | -1 | 0
C/C=C/C=C\C(=O)Nc1cccc(C2=NOC3(C2)C[C@H](C(N)=O)N(C(=O)CC#N)C3)c1 (some centres not stated) | -16 | 13 | -10 | 19* | 2
CNc1ccccc1 | -2 | 3 | -3 | 0 | -3
Cc1ccc(-n2nc(-c3ccco3)cc2C(=O)O)cc1 | -16 | 31* | -8 | 10 | 9
O=C(Nc1nccs1)C1CCCN1S(=O)(=O)c1ccc(Cl)cc1 (configuration not stated) | -1 | 25* | 1 | 3 | -1
CCOC(=O)c1c(C)c2c(=O)[nH]cnc2n1-c1ccccc1 | -6 | 3 | 0 | 1 | -6
Cc1onc(-c2c(F)cccc2Cl)c1C(=O)c1ccc(F)cc1 | -3 | 73* | -1 | -4 | 1
CC(C)NC(=O)CSc1ccccc1C(=O)N1CCN(S(=O)(=O)Cc2ccccc2)CC1 | -2 | 4 | 11* | 0 | 0
FC(F)(F)c1ccc2nc(CNc3nc(N4CCOCC4)nc4c3ncn4-c3ccsc3)[nH]c2c1 | -1 | -1 | -2 | 2 | 6
O=C(N/N=C/c1cccs1)c1[nH]ncc1Br | 3 | 1 | 12* | 0 | 1
C#CCN(CC=C)Cc1ccc(OC)cc1OC | 0 | 1 | 0 | 1 | -2
Nc1ccc2nc(SCc3ccccc3F)sc2c1 | -13 | 23* | -5 | -1 | 0
